Source: the supplement of paper PMC8728848
The entries come from a sample that favours the strongest signals as a whole.

What was measured:
Test in all cases: glycan array binding signal (z-score within array); higher = stronger binding
Conditions in all cases: glycan notation: IUPAC condensed, linker removed
[1] = molecular target: Fuc(a1-2)Gal(b1-3)GalNAc(b1-4)[Neu5Ac(a2-3)]Gal(b1-4)Glc
Outline: (§1)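 Negative Z-scores can be read as non-binding. The Z-score is calculated within each array and then averaged across arrays of one protein sequence at different concentrations or buffers and across linkers. Arrays, 3228 in all, were curated from the Consortium for Functional Glycomics database and kept only where the protein sequence was available.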

[2] = molecular target: Fuc(a1-2)Gal(b1-4)GlcNAc(b1-2)Man
Outline: as §1

[3] = molecular target: Fuc(a1-2)Gal(b1-4)GlcNAc(b1-2)[Fuc(a1-2)Gal(b1-4)GlcNAc(b1-4)]Man(a1-3)[Fuc(a1-2)Gal(b1-4)GlcNAc(b1-2)Man(a1-6)]Man(b1-4)GlcNAc(b1-4)GlcNAc
Outline: as §1

[4] = molecular target: Fuc(a1-2)Gal(b1-4)GlcNAc(b1-6)GalNAc
Outline: as §1

[5] = molecular target: Fuc(a1-2)Gal(b1-4)[Fuc(a1-3)]GlcNAc(b1-3)Gal(b1-4)[Fuc(a1-3)]GlcNAc(b1-3)Gal(b1-4)[Fuc(a1-3)]GlcNAc
Outline: as §1

Fuc(a1-2)Gal6S(b1-4)Glc = molecular target: Fuc(a1-2)Gal6S(b1-4)Glc
Outline: as §1

[6] = molecular target: Fuc(a1-2)[Gal(a1-3)]Gal(b1-4)[Fuc(a1-3)]GlcNAc
Outline: as §1

[7] = molecular target: Fuc(a1-2)[GalNAc(a1-3)]Gal(b1-3)GalNAc(a1-3)[Fuc(a1-2)]Gal(b1-4)GlcNAc
Outline: as §1

[8] = molecular target: Fuc(a1-2)[GalNAc(a1-3)]Gal(b1-4)GlcNAc(b1-2)Man(a1-3)[Fuc(a1-2)[GalNAc(a1-3)]Gal(b1-4)GlcNAc(b1-2)Man(a1-6)]Man(b1-4)GlcNAc(b1-4)GlcNAc
Outline: as §1

[9] = molecular target: Fuc(a1-3)[Gal(b1-4)]GlcNAc(b1-3)Gal(b1-4)[Fuc(a1-3)]GlcNAc(b1-3)Gal(b1-4)[Fuc(a1-3)]GlcNAc
Outline: as §1

Gal(a1-3)Gal(b1-4)Glc = molecular target: Gal(a1-3)Gal(b1-4)Glc
Outline: as §1

[10] = molecular target: Gal(a1-4)Gal(b1-3)GlcNAc(b1-2)Man(a1-3)[Gal(a1-4)Gal(b1-3)GlcNAc(b1-2)Man(a1-6)]Man(b1-4)GlcNAc(b1-4)GlcNAc
Outline: as §1

[11] = molecular target: Gal(a1-4)Gal(b1-4)GlcNAc(b1-2)Man(a1-3)[Gal(a1-4)Gal(b1-4)GlcNAc(b1-2)Man(a1-6)]Man(b1-4)GlcNAc(b1-4)GlcNAc
Outline: as §1

Gal(a1-6)Glc = molecular target: Gal(a1-6)Glc
Outline: as §1

[12] = molecular target: Gal(b1-3)GalNAc(a1-3)[Fuc(a1-2)]Gal(b1-4)GlcNAc
Outline: as §1

[13] = molecular target: Gal(b1-3)GlcNAc(b1-3)Gal(b1-4)GlcNAc(b1-3)Gal(b1-4)GlcNAc(b1-2)[Gal(b1-3)GlcNAc(b1-3)Gal(b1-4)GlcNAc(b1-3)Gal(b1-4)GlcNAc(b1-6)]Man(a1-6)[Gal(b1-3)GlcNAc(b1-3)Gal(b1-4)GlcNAc(b1-3)Gal(b1-4)GlcNAc(b1-2)Man(a1-3)]Man(b1-4)GlcNAc(b1-4)[Fuc(a1-6)]GlcNAc
Outline: as §1

[14] = molecular target: Gal(b1-3)GlcNAc(b1-3)Gal(b1-4)GlcNAc(b1-6)[Gal(b1-3)GlcNAc(b1-3)]Gal(b1-4)Glc
Outline: as §1

[15] = molecular target: Gal(b1-4)GlcNAc(b1-2)Man(a1-6)[Man(a1-3)]Man(b1-4)GlcNAc(b1-4)GlcNAc
Outline: as §1

[16] = molecular target: Gal(b1-4)GlcNAc(b1-2)[Gal(b1-4)GlcNAc(b1-6)]Man(a1-6)[Gal(b1-4)GlcNAc(b1-2)Man(a1-3)]Man(b1-4)GlcNAc(b1-4)GlcNAc
Outline: as §1

[17] = molecular target: Gal(b1-4)GlcNAc(b1-3)Gal(b1-4)GlcNAc(b1-2)[Gal(b1-4)GlcNAc(b1-3)Gal(b1-4)GlcNAc(b1-6)]Man(a1-6)[Gal(b1-4)GlcNAc(b1-3)Gal(b1-4)GlcNAc(b1-2)Man(a1-3)]Man(b1-4)GlcNAc(b1-4)GlcNAc
Outline: as §1

[18] = molecular target: Gal(b1-4)GlcNAc(b1-3)Gal(b1-4)GlcNAc(b1-3)[Gal(b1-4)GlcNAc(b1-3)Gal(b1-4)GlcNAc(b1-6)]GalNAc
Outline: as §1

Gal6S(b1-4)Glc = molecular target: Gal6S(b1-4)Glc
Outline: as §1

[19] = molecular target: GalNAc3S(b1-4)[Fuc(a1-3)]GlcNAc
Outline: as §1

[20] = molecular target: GlcNAc(b1-2)[GlcNAc(b1-4)]Man(a1-3)[GlcNAc(b1-4)][GlcNAc(b1-2)Man(a1-6)]Man(b1-4)GlcNAc(b1-4)GlcNAc
Outline: as §1

[21] = molecular target: GlcNAc(b1-3)Gal(b1-4)GlcNAc(b1-2)Man(a1-3)[GlcNAc(b1-3)Gal(b1-4)GlcNAc(b1-2)Man(a1-6)]Man(b1-4)GlcNAc(b1-4)[Fuc(a1-6)]GlcNAc
Outline: as §1

[22] = molecular target: GlcNAc(b1-3)Gal(b1-4)GlcNAc(b1-2)[GlcNAc(b1-3)Gal(b1-4)GlcNAc(b1-6)]Man(a1-6)[GlcNAc(b1-3)Gal(b1-4)GlcNAc(b1-2)Man(a1-3)]Man(b1-4)GlcNAc(b1-4)GlcNAc
Outline: as §1

[23] = molecular target: Man(a1-2)Man(a1-6)[Man(a1-3)]Man(a1-6)[Man(a1-2)Man(a1-2)Man(a1-3)]Man(b1-4)GlcNAc(b1-4)GlcNAc
Outline: as §1

Man(a1-3)[Man(a1-6)]Man = molecular target: Man(a1-3)[Man(a1-6)]Man
Outline: as §1

MurNAc(b1-4)GlcNAc = molecular target: MurNAc(b1-4)GlcNAc
Outline: as §1

[24] = molecular target: Neu5Ac(a2-3)Gal(b1-3)[Fuc(a1-4)]GlcNAc(b1-3)Gal(b1-4)[Fuc(a1-3)]GlcNAc
Outline: as §1

[25] = molecular target: Neu5Ac(a2-3)Gal(b1-3)[GlcNAc(b1-6)]GalNAc
Outline: as §1

[26] = molecular target: Neu5Ac(a2-3)Gal(b1-4)GlcNAc(b1-3)Gal(b1-4)GlcNAc(b1-2)Man(a1-3)[Neu5Ac(a2-3)Gal(b1-4)GlcNAc(b1-3)Gal(b1-4)GlcNAc(b1-2)Man(a1-6)]Man(b1-4)GlcNAc(b1-4)GlcNAc
Outline: as §1

[27] = molecular target: Neu5Ac(a2-3)Gal(b1-4)GlcNAc(b1-3)Gal(b1-4)GlcNAc(b1-3)GalNAc
Outline: as §1

[28] = molecular target: Neu5Ac(a2-3)Gal(b1-4)GlcNAc6S
Outline: as §1

[29] = molecular target: Neu5Ac(a2-3)Gal(b1-4)[Fuc(a1-3)]GlcNAc6S
Outline: as §1

[30] = molecular target: Neu5Ac(a2-3)Gal6S(b1-4)GlcNAc
Outline: as §1

[31] = molecular target: Neu5Ac(a2-3)[Neu5Ac(a2-6)]GalNAc
Outline: as §1

[32] = molecular target: Neu5Ac(a2-6)Gal(b1-4)GlcNAc(b1-2)Man(a1-3)[Neu5Ac(a2-6)Gal(b1-4)GlcNAc(b1-2)Man(a1-6)]Man(b1-4)GlcNAc(b1-4)[Fuc(a1-6)]GlcNAc
Outline: as §1

[33] = molecular target: Neu5Ac(a2-6)Gal(b1-4)GlcNAc(b1-2)[Neu5Ac(a2-6)Gal(b1-4)GlcNAc(b1-4)]Man(a1-3)[GlcNAc(b1-4)][Neu5Ac(a2-6)Gal(b1-4)GlcNAc(b1-2)[Neu5Ac(a2-6)Gal(b1-4)GlcNAc(b1-6)]Man(a1-6)]Man(b1-4)GlcNAc(b1-4)GlcNAc
Outline: as §1

[34] = molecular target: Neu5Ac(a2-6)Gal(b1-4)GlcNAc(b1-3)Gal(b1-4)GlcNAc
Outline: as §1

[35] = molecular target: Neu5Ac(a2-6)Gal(b1-4)GlcNAc(b1-3)Gal(b1-4)GlcNAc(b1-2)Man(a1-3)[Neu5Ac(a2-6)Gal(b1-4)GlcNAc(b1-3)Gal(b1-4)GlcNAc(b1-2)Man(a1-6)]GalNAc
Outline: as §1

[36] = molecular target: Neu5Ac(a2-6)Gal(b1-4)GlcNAc(b1-3)Gal(b1-4)GlcNAc(b1-3)Gal(b1-4)GlcNAc(b1-2)Man(a1-3)[Neu5Ac(a2-6)Gal(b1-4)GlcNAc(b1-3)Gal(b1-4)GlcNAc(b1-3)Gal(b1-4)GlcNAc(b1-2)Man(a1-6)]GalNAc
Outline: as §1

[37] = molecular target: Neu5Ac(b2-6)Gal(b1-4)GlcNAc
Outline: as §1

[38] = molecular target: Neu5Gc(a2-8)Neu5Gc(a2-3)Gal(b1-4)GlcNAc(b1-3)Gal(b1-4)GlcNAc
Outline: as §1

B1: DC-Sign-R (Homo sapiens), Q9H2X3 (protein)
chain: MSDSKEPRVQQLGLLEEDPTTSGIRLFPRDFQFQQIHGHKSSTGCLGHGALVLQLLSFMLLAGVLVAILVQVSKVPSSLSQEQSEQDAIYQNLTQLKAAVGELSEKSKLQEIYQELTQLKAAVGELPEKSKLQEIYQELTRLKAAVGELPEKSKLQEIYQELTRLKAAVGELPEKSKLQEIYQELTRLKAAVGELPEKSKLQEIYQELTELKAAVGELPEKSKLQEIYQELTQLKAAVGELPDQSKQQQIYQELTDLKTAFERLCRHCPKDWTFFQGNCYFMSNSQRNWHDSVTACQEVRAQLVVIKTAEEQNFLQLQTSRSNRFSWMGLSDLNQEGTWQWVDGSPLSPSFQRYWNSGEPNNSGNEDCAEFSGSGWNDNRCDVDNYWICKKPAACFRDE
[1]
  glycan array binding signal (z-score): -0.074
[2]
  glycan array binding signal (z-score): 1.11
[3]
  glycan array binding signal (z-score): -0.8
[4]
  glycan array binding signal (z-score): -0.508
[5]
  glycan array binding signal (z-score): -0.308
Fuc(a1-2)Gal6S(b1-4)Glc
  glycan array binding signal (z-score): -0.528
[6]
  glycan array binding signal (z-score): 0.112
[7]
  glycan array binding signal (z-score): -0.817
[8]
  glycan array binding signal (z-score): -0.72
[9]
  glycan array binding signal (z-score): -0.384
Gal(a1-3)Gal(b1-4)Glc
  glycan array binding signal (z-score): -0.655
[10]
  glycan array binding signal (z-score): -0.125
[11]
  glycan array binding signal (z-score): -0.683
Gal(a1-6)Glc
  glycan array binding signal (z-score): -0.326
[12]
  glycan array binding signal (z-score): 1.15
[13]
  glycan array binding signal (z-score): 2.5
[14]
  glycan array binding signal (z-score): -0.833
[15]
  glycan array binding signal (z-score): 3
[16]
  glycan array binding signal (z-score): -0.33
[17]
  glycan array binding signal (z-score): 3.03
[18]
  glycan array binding signal (z-score): 0.59
Gal6S(b1-4)Glc
  glycan array binding signal (z-score): -0.744
[19]
  glycan array binding signal (z-score): -0.794
[20]
  glycan array binding signal (z-score): 2.91
[21]
  glycan array binding signal (z-score): 0.094
[22]
  glycan array binding signal (z-score): 2.48
[23]
  glycan array binding signal (z-score): -0.019
Man(a1-3)[Man(a1-6)]Man
  glycan array binding signal (z-score): -0.857
MurNAc(b1-4)GlcNAc
  glycan array binding signal (z-score): 0.448
[24]
  glycan array binding signal (z-score): -0.503
[25]
  glycan array binding signal (z-score): 2.7
[26]
  glycan array binding signal (z-score): 1.11
[27]
  glycan array binding signal (z-score): 2.49
[28]
  glycan array binding signal (z-score): -0.795
[29]
  glycan array binding signal (z-score): -0.531
[30]
  glycan array binding signal (z-score): -0.255
[31]
  glycan array binding signal (z-score): 0.964
[32]
  glycan array binding signal (z-score): -0.156
[33]
  glycan array binding signal (z-score): 3.11
[34]
  glycan array binding signal (z-score): -0.464
[35]
  glycan array binding signal (z-score): 4.44
[36]
  glycan array binding signal (z-score): 2.81
[37]
  glycan array binding signal (z-score): 3.63
[38]
  glycan array binding signal (z-score): 1.55
